Among all 4,800 compounds or so, about 420 (8.8%) showed an effect of 50% or more. The sample holds strong results, similar compounds and a random draw of the others, so the mix is not that of the screen.
test system: Plasmodium falciparum; test: Confirmatory screen in NF54 nanoGlo assay, in single point, at 2uM, 72h; assay type: functional, Erythrocyte; details: timepoint 72 hour

Compound	% Inhibition [%]
CCOc1ccc(NC(=O)c2cnc(N(Cc3ccccc3)C(C)C)nc2N)cc1	-15
CC(C)c1nc(CN(C)[C@@H](C)C(=O)Nc2nccs2)cs1	22
CNCCc1c(-c2ccccc2)[nH]n(-c2ccccc2)c1=O	63
COc1cc(C)c2[nH]c3c(c(=O)c2c1)CN(CC(=O)Nc1ccc(F)c(C)c1)CC3	14
O=C(NOCc1ccc(F)cc1)NC1CCCCC1	-5
CC(C)CCn1c(=O)c2sccc2n(CC(=O)N(C)c2ccccc2)c1=O	5
C=CCNC(=O)N1CCC(c2nc(C)ccc2C(=O)N2CCCC2)CC1	-2
Cc1ccc(S(=O)(=O)Cc2nc(-c3ccc(C(=O)NCc4ccccc4C)cc3)oc2C)cc1	-13
Cc1cc(Cn2cc(C(c3ccccc3)c3ccccc3)nn2)no1	-3
COc1ccc([C@@H]2CN(S(=O)(=O)c3ccc(OC)cc3)CCN2C)cc1	1
COc1ccc(-n2nnnc2[C@@H](NCCc2c[nH]c3ccccc23)C(C)C)cc1	-1
Cc1ccc(C)c(NC(=O)CN2CCC3(CC2)NC(c2ccc(OC(F)(F)F)cc2)=NO3)c1	-3
CC(C)[C@@H]1CC[C@H](C)C[C@H]1OC(=O)Cn1cc(-c2ccc(Cl)cc2)[n+]2c1CCC2	84
CC(C)c1ccc(-c2nn3c(C4CCN(S(C)(=O)=O)CC4)nnc3s2)cc1	-20
CC(C)(C)OC(=O)N1C[C@@H](O)CC1=O	-11
CC[n+]1ccc(-c2ncc(-c3ccc(C(C)(C)C)cc3)o2)cc1	63
O=C(Nc1ccc(N2CCC(N3CCCCC3)CC2)cc1C(=O)O)c1ccccc1Cl	4
Cc1ccc(CN(C)C2CCCCC2)o1	-18
COc1cccc([C@H]2CC(=O)Nc3c2cnn3C)c1	-8
N#Cc1c(CN2CCOCC2)cc(=O)n2c1[nH]c1ccccc12	-4
O=S(=O)(c1ccc(Cl)cc1)N1CCC(c2cc(-c3cccc(C(F)(F)F)c3)[nH]n2)CC1	-1
COc1ccnc(CN2CCC[C@H](c3nc(-c4ccccc4)c[nH]3)C2)c1OC	67
COc1ccc(C(=O)C[n+]2cc(-c3ccc(OC)cc3)n3c2CCCC3)cc1	60
CNC[C@H]1CCCN1C(=O)c1ccc(-c2noc(C(F)(F)F)n2)cc1	29
Cc1cnccc1NCCNC1CCN(c2ccc3c(c2)CCC3)CC1	72
Fc1ccc(COc2cccc(CNCCN3CCOCC3)c2)cc1	-8

Compound	% Inhibition [%]
NS(=O)(=O)Cc1ccc(CNc2ccc3ccc(F)cc3n2)cc1	3
Cc1nsc(N2CCN(CC(C)O)C(C)C2)n1 (stereo not drawn)	-4
COC[C@H](NCCc1cc(F)cc2c1OCOC2)C1CC1	63
O=c1[nH]c2cc3c(cc2c(=O)n1CCc1nc(-c2ccccc2Br)no1)OCO3	-4
O=C(OCc1ccc(C(F)(F)F)nc1)c1ccc(C(F)(F)F)nc1	7
Cc1cc(NS(=O)(=O)c2cccs2)n(-c2ccncc2)n1	2
CC1(C)Oc2ccc(NC(=O)COc3ccccc3)cc2NC1=O	11
O=C(CNC(=O)OCc1ccccc1)Nc1ccc(F)cc1	-12
CC(C)CC[C@@H](CCNCCN(C)C)c1ccc(Cl)cc1	96
CC(C)NC(=O)N(C)Cc1ccc(F)cc1	0
Cc1nc(Cc2nc(O)cs2)sc1C	-20
CC(C)(C)OCCON=C(N)c1cccs1	10
COCCN(CC1CN(Cc2ccsc2)CC1c1cccc(F)c1)C(=O)C(C)C (stereo not drawn)	2
O=C(CN1CCCCCC1)Nc1ccc(OCc2ccccc2)cc1	0
Cc1ccc(NC(=O)CN2CCC3(CC2)NC(c2ccc(OC(F)(F)F)cc2)=NO3)c(C)c1	-5
Cc1ccccc1[C@H]1CCN(c2ccc(NC(=O)c3ccc(Cl)cc3)c(C(=O)O)c2)C1	-11
O=c1cc2n(c(=O)[nH]1)CC(c1ccccc1)=NN2	4
COc1ccc(C2=NN(C(C#N)c3cccc(OC)c3O)C(c3ccccc3)C2)cc1 (stereo not drawn)	4
Cc1nn(C)c(Oc2cccc(F)c2)c1NC(=O)CC(C)C	8
CC[C@H]1Cn2c(C(=O)N3CCN(C(=O)c4ccco4)CC3)cc3c(Cl)ccc(c32)O1	-17
CN(C(=O)NC1CCCC1)c1nc2c(s1)CN(Cc1ccccc1)C2=O	-12
Cc1cc2nc(C(=O)NC3CCN(Cc4ccccc4)CC3)c(=O)n(C)c2cc1C	-8
O=C(Cc1ccc(N(Cc2cccc(F)c2)C(=O)c2cccc(F)c2)cc1)NCCN1CCCCC1	38
COc1nn(C)cc1C(=O)N1CCC[C@H](Oc2cccnn2)C1	1
O=C(c1[nH]nc(C2CC2)c1Br)N1CCC12CCC2	-8
O=C(c1cc(-c2ccncc2)on1)N1CCOC2(CCCCCC2)C1	-6

Compound	% Inhibition [%]
Cc1cc(NC(=O)c2occc2-c2ccccc2)sn1	-2
Fc1cnc(OC2Cc3ccccc3C2)nc1	57
Cc1ccc(C(=O)Nc2ccc(N3CCN(CCC#N)CC3)cc2C(=O)O)cc1	-12
Cc1nn(C)cc1-c1cc(C(F)(F)F)nc(N2CCOCC2)n1	-5
COc1ccc(CN(Cc2ccncc2)CC2CCN(C3CCN(C)CC3)CC2)c(F)c1	85
Cc1n(CC(=O)c2ccccc2)c2ccccc2[n+]1CC(=O)c1ccccc1	68
CC(C)c1cc(=O)[nH]c(-n2nc(C3CC3)cc2NC(=O)COc2ccc3ccccc3c2)n1	70
Cc1nn(Cc2ccccc2)c2nc(C3CC3)cc(C(=O)N3CCOCC3)c12	3
COCCN(CC1CN(Cc2ccccn2)CC1c1cccc(F)c1)C(=O)COC (stereo not drawn)	-3
CCOC(=O)CNc1ccc(F)c(Cl)c1	-6
CCN(C)C1(CNC(=O)c2ccc(-c3cc(F)ccc3O)cc2)CCCC1	26
O=C(Nc1ccccc1-c1nnc[nH]1)c1ccc(F)c(Cl)c1	-3
O=C(Nc1ccc(F)c(Cl)c1)c1ccn(COc2ccccc2Cl)n1	-6
O=C(c1ccccc1Cl)N1CCC[C@H](n2cnc3ccccc3c2=O)C1	18
O=c1[nH]c2nc(N3CCC(N4CCCCC4)CC3)ncc2c(=O)n1-c1ccc2c(c1)OCO2	-9
Cc1cccc(-c2nc3nc(C)c(CC(=O)N4CCCCC4)c(C)n3n2)c1	1
Cc1nn(C)c2c(N3CCc4ccccc4C3)nc(C3CC3)nc12	-7
O=C(Cn1c(Cc2ccc(Cl)cc2)nc2ccccc21)Nc1ccccc1	14
O=C(NCc1cccnc1)c1cnn2c3c(cnc12)CCCC3	-4
Cc1ccc(NC(=O)Cn2c(=O)n(Cc3ccco3)c(=O)c3ccccc32)c(C)c1	-12
Cc1cc2[nH]ncc2cc1NC(=O)c1ccco1	-8
COc1ccc(-c2cc(C[C@H]3CNCC[C@H]3CC(=O)Nc3ccccc3)no2)cc1	-7
CCCN(CCC)C(=O)CCC(=O)N[C@]1(C(F)(F)F)CCc2ccccc21	15
CCCCC[C@H](C)NC(=O)CCC(=O)Nc1cccnc1	-11
Cc1cccc(NC(=O)[C@@H](C#N)C(=O)c2ncoc2C)c1	-14
O=C1CC(c2cccc(Br)c2)N(S(=O)Oc2ccccc2)c2ccccc21 (stereo not drawn)	4

Compound	% Inhibition [%]
N#Cc1nc(NC(=O)c2cc3c(s2)CCOC3)[nH]c1C#N	3
Cc1cc(C)c(NC(=O)c2nnn(CC(=O)NCc3ccc(F)cc3)c2C)c(C)c1	-9
CC(C)N(C)CC1CCN(C(=O)c2cc(-c3ccccc3)c(N3CCOCC3)s2)CC1	-4
CCn1c(=O)c(N2CCN(C(=O)Nc3cccc(C(F)(F)F)c3)CC2)nc2ccccc21	-2
CC(=O)N[C@H]1[C@H](c2ccccc2)N(CCCc2ccccc2)CC[C@@]1(C)O	1
Cc1cc(CN2C(=O)NC3(CCCCC3)C2=O)no1	-4
CCCCNC(=O)Nc1cccc(C#CCN)n1	-2
Cc1cccnc1C(=O)N1CC(n2cnnc2[C@@H]2CCCO2)C1	-2
COc1cc(OC)c(OC)cc1CNC(C)C	-2
Oc1ccc(C2=C(c3ccccc3)N=NCN2O)c(O)c1	-14
CCc1ccc(/C=C/c2c[nH]c3ccccc23)[n+](CC)c1	89
Cc1nn(C)c2c(N3CCOCC3)nc(C3CC3)nc12	-8
Cc1ccc(NC(=O)c2cc3nccc(-c4ccc(F)cc4)n3n2)nc1	-7
Cc1onc(N)c1S(=O)(=O)Nc1ccncc1	-7
CCOC(=O)c1c[nH]c2c(-c3ccccc3)nsc2c1=O	-5
Cc1ccc(-c2ccnc3c(C(=O)NC4CC4)cnn23)cc1C	-2
COCCNc1nc(-c2ccccc2OC)c2c(N)n(-c3ccc(F)cc3)nc2n1	-6
CCOC(=O)N1CCC(NC(=O)c2cn[nH]c2-c2ccc(OCC)c(Cl)c2)CC1	2
Cc1nnc(O)c(CNC(=O)COC2CCCC(C)C2)c1C (stereo not drawn)	-7
CN1CCN(C(=O)CNC(=O)c2cccc(Cl)c2)CC1	-2
Cc1cccc(C(=O)Nc2nc3cc4sc(NC(=O)c5cccc(C)c5)nc4cc3s2)c1	7
O=C(NCCN1CCCC1)c1ccc2c(c1)OCCO2	-12
Cc1ccc(S(=O)(=O)Cc2nc(-c3ccc(C(=O)NCc4ccc(C)o4)cc3)oc2C)cc1	-18
NC(=O)C1CCN(C(=O)Nc2nc(C(F)(F)F)cs2)CC1	5
Cc1cc(N2CC(OCc3ccccc3)C2)nc(Nc2cccc(O)c2)n1	96
